This is an account of results in PubChem BioAssay (NCATS).

A short description of assay [1]: Cell Viability - BJ (AID 421; calls by dose curve;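 also: potency is read from the fitted curve at half-maximal effect; cells exposed to compound for 40 hours at 37 °C before readout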). Particulars: BJ fibroblast viability, qHTS. An outline of the steps: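 Cytotoxicity as drop in intracellular ATP (CellTiter-Glo, 20 min RT) after 40 hr compound exposure of BJ fibroblasts at 37 °C. Titrations scaled between DMSO and 100 uM tamoxifen, Hill-fitted for AC50.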
A general note: qHTS replaces the single test concentration by a dilution series.

Assay [2] in a line: Cell Viability - Hek293 (AID 427;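 active = compounds whose dose-response curve shows a full or clear partial loss of cell viability, called from curve shape rather than a numeric limit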;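 also: potency is read from the fitted curve at half-maximal effect; cells exposed to compound for 40 hours at 37 °C before reading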). As to conditions: qHTS. An outline of the steps:
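Luminescent ATP content (CellTiter-Glo, 20 min at room temperature) was measured after a 40 hr, 37 °C compound exposure of HEK293 cells. AC50 values came from Hill-equation fits of qHTS concentration-response data normalized to DMSO and 100 uM tamoxifen.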

A short description of assay [3]: Cell Viability - HepG2 (AID 433; calls by dose curve;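 also: potency is read from the fitted curve at half-maximal effect; potency for ATP loss meaning cytotoxicity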). As to conditions: qHTS. An outline of the steps: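 ATP luminescence (CellTiter-Glo) after 40 h compound exposure, 37 °C, HepG2, 1500 cells/well, complete medium. Normalized: DMSO = basal, 100 uM tamoxifen = 100% inhibition. AC50 via standard Hill equation.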
The nature of assay [4]: Cell Viability - MRC5 (AID 434; calls by dose curve;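 also: potency is read from the fitted curve at half-maximal effect; potency reflects cytotoxicity seen as loss of intracellular ATP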). Particulars: MRC5 lung fibroblast viability, qHTS. In outline:
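MRC5 normal human lung fibroblasts (1500/well) were treated with compounds for 40 hr at 37 °C in complete medium, and viable cells were measured as intracellular ATP by CellTiter-Glo luminescence. AC50 came from Hill fits, normalized to DMSO and 100 uM tamoxifen.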

Assay [5] is described as follows: Cell Viability - SK-N-SH (AID 435; calls by dose curve; also: potency is read from the fitted curve at half-maximal effect). As to conditions: SK-N-SH neuroblastoma cell viability qHTS. An outline of the steps: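 CellTiter-Glo ATP luminescence, 20 min RT read; cells pre-plated 5 hr, compound 40 hr at 37 °C, 1500 cells/well, complete medium. Normalized DMSO = 0, 100 uM tamoxifen = 100% inhibition; Hill-fit AC50.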
Assay [6] addresses Mitogen-activated protein kinase 10 (Mus musculus) (UniProt Q61831). The experiment in a line: JNK3 AlphaScreen Assay (AID 530).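 Also: kinase came from lysate of stimulated human HepG2 cells; signal reports phosphorylation of biotinylated GST-cJun 1-79 at Ser73 with 10 µM ATP; % is scaled to controls: 0 for no effect and ±100 for the full control effect.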 As to conditions: JNK3 lysate, c-Jun phosphorylation; series mostly up to 57.1 µM. An outline of the steps:
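Inhibitors reduce antibody binding to phosphorylated biotin-cJun, lowering AlphaScreen luminescence. Lysates from HepG2 cells pre-activated by IL-1beta plus TNF-alpha supplied JNK3; compounds were titrated.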
(In Alpha technology, singlet oxygen from a donor bead excites a nearby acceptor bead.)

Assay [7] can be described thus: Cell Viability - N2a (AID 540; active = well fitted curve in the direction sought with a large enough effect; an effect the other way counts as inactive or inconclusive;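 also: plate controls were DMSO alone for no effect and tamoxifen control for full effect; nearly all actives have a fitted effect of over 45% in size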). As to conditions: N2a mouse neuroblastoma cell viability; series mostly up to 92.2 µM. An outline of the steps:
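Mouse neuroblastoma N2a cells, 1500/well, exposed to compounds 40 h at 37 °C in complete medium. Viability measured as cellular ATP by CellTiter-Glo luminescence; AC50 from Hill fits of concentration-response.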

Assay [8] is described as follows: Cell Viability - NIH 3T3 (AID 541; active = well fitted curve in the direction sought with a large enough effect; an effect the other way counts as inactive or inconclusive;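 also: plate controls were DMSO alone for no effect and tamoxifen positive control for full effect; nearly all actives have a fitted effect of over 25% in size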). As to conditions: NIH 3T3 cell viability, qHTS; activity change, negative = cytotoxicity: at 92.2 µM (top of the series). In outline: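 Mouse NIH 3T3 fibroblasts, 1000 cells/well, rested 5 hr at 37 °C, then exposed to compound for 40 hr at 37 °C in complete medium. Viability read as intracellular ATP by CellTiter-Glo luminescence; AC50 from Hill-equation fits of concentration-response data.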

Assay [9] in a line: Cell Viability - HUV-EC-C (AID 542; active = well fitted curve in the direction sought with a large enough effect; an effect the other way counts as inactive or inconclusive; also: % is scaled to controls: 0 for no effect and ±100 for the full control effect; nearly all actives have a fitted effect of over 35% in size). Particulars: HUV-EC-C endothelial cell viability, qHTS; series mostly up to 92.2 µM. In outline: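 HUV-EC-C human vascular endothelial cells, 1000/well, exposed to compound for 40 hr at 37 °C in complete medium. Intracellular ATP was read by CellTiter-Glo luminescence. AC50 came from Hill-equation fits of concentration-response data.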
Assay [10] in a line: Cell Viability - H-4-II-E (AID 543; active = well fitted curve in the direction sought with a large enough effect; an effect the other way counts as inactive or inconclusive; also: % is scaled to controls: 0 for no effect and ±100 for the full control effect; nearly all actives have a fitted effect of over 35% in size). Particulars: H-4-II-E rat hepatoma viability; series mostly up to 92.2 µM. An outline of the steps: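 Rat hepatoma H-4-II-E cells, 1500 per well, treated 40 h at 37 °C in complete medium. Cellular ATP read by CellTiter-Glo luminescence; AC50 from Hill fits of concentration-response.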
Assay [11] can be described thus: Cell Viability - SH-SY5Y (AID 544; active = well fitted curve in the direction sought with a large enough effect; an effect the other way counts as inactive or inconclusive;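 also: 0% = DMSO alone and -100% = 100 µM tamoxifen; nearly all actives have a fitted effect of over 55% in size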). Particulars: SH-SY5Y neuroblastoma cell viability; series mostly up to 92.2 µM. An outline of the steps:
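SH-SY5Y human neuroblastoma cells (1500/well) incubated 5 h, then compound-treated 40 h at 37 °C in complete medium. Viability read as intracellular ATP by CellTiter-Glo luminescence after 20 min; AC50 from Hill-equation fits of qHTS concentration-response.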

Assay [12] can be described thus: Cell Viability - Renal Proximal Tubule (AID 545; active = well fitted curve in the direction sought with a large enough effect; an effect the other way counts as inactive or inconclusive;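 also: 0% = DMSO only and -100% = 100 µM tamoxifen; nearly all actives have a fitted effect of over 40% in size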). As to conditions: renal proximal tubule cells viability, primary cells of rat origin; activity change, negative = cytotoxicity: at 91.7 µM (top of the series). In outline: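 Rat kidney proximal tubule cells, freshly isolated; 1000 cells/well, 5 hr settle, compound 40 hr 37 °C. CellTiter-Glo 20 min RT, luminescence read. AC50 by standard Hill fit.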

Assay [13] can be described thus: AP1 Signaling Pathway (AID 357).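 Also: ME-180 reporter cells stimulated with EGF at its EC50 level; % is scaled to controls: 0 for no effect and ±100 for the full control effect.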 As to conditions: ME-180 AP-1-bla reporter, EGF-induced, beta-lactamase ratio, 5 h; at 17.2 µM (top of the series). An outline of the steps:
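Modulation of EGF-driven AP-1 transcription was assessed with a beta-lactamase reporter in ME-180 cells. Compound and EC50 EGF were co-incubated 5 hours at 37 °C before 2.5-hour CCF4 loading at room temperature and dual-emission reading.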

The nature of assay [14]: Stat Signaling Pathway (AID 446).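 Also: ME-180 cervical cancer cells given 40 pM IL-6 alongside compound; SIE-controlled beta-lactamase reporter measured as 460/530 nm FRET emission ratio; % is scaled to controls: 0 for no effect and ±100 for the full control effect.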 Particulars: ME-180 SIE beta-lactamase reporter, IL-6 stimulated, 5 h; series mostly up to 17.2 µM. An outline of the steps: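 Reporter line: ME-180 cervical carcinoma, SIE-beta-lactamase. Treatment: compound with 40 pM IL-6, 5 hrs, 37 C, in low-serum OPTI-MEM with 10 mM HEPES pH 7.3. Detection: 460/530 nm fluorescence.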
The nature of assay [15]: Cell Viability - Jurkat (AID 426;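 active = dose-dependent loss of cell ATP signal giving a full or clear fitted curve, ranked by lower potency value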; also: potency is read from the fitted curve at half-maximal effect). As to conditions: qHTS. An outline of the steps:
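Jurkat (Clone E6-1) cells, 5000/well in complete medium, exposed to compounds for 40 hr at 37C; intracellular ATP measured by CellTiter-Glo luminescence after 20 min at room temperature. AC50 from Hill fits.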

For assay [16], the target named is Glucocorticoid receptor (Homo sapiens) (UniProt P04150). The experiment in a line: GR-GFP Redistribution (AID 450;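 active = compounds whose dose series gives a full or clear partial fitted curve of increased nuclear translocation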; also: potency is read from the fitted curve at half-maximal effect). Particulars: U2OS GR-GFP nuclear translocation, laser cytometry, 2 h.
Assay [17] addresses Cytochrome P450 1A2 (Homo sapiens) (UniProt P05177). Description: p450-cyp1a2 (AID 410; calls by dose curve; also: potency is read from the fitted curve at half-maximal effect;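 as to activity change, negative = inhibition: -100% = full effect of reference inhibitor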). As to conditions: recombinant CYP1A2, luciferin-ME demethylation, luminescence; series mostly up to 57 µM. In outline:
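20nM CYP1A2 with 100uM Luciferin-ME (at Km) in 100mM KPO4; compound preincubated 10 min, NADPH regeneration added, 60 min at room temperature. Luciferin quantified by luminescence after detection reagent; normalized to 57 uM furafylline.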

The nature of assay [18]: NFAT Signaling Pathway (AID 444).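 Also: carbachol stimulus at about its EC50 of 1 µM final; % is scaled to controls: 0 for no effect and ±100 for the full control effect.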 As to conditions: Jurkat NFAT-bla M1, carbachol, beta-lactamase ratio, 5 h; at 17.2 µM (top of the series). An outline of the steps:
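Jurkat cells carrying an NFAT-driven β-lactamase reporter and co-transfected muscarinic M1 receptor were treated with compound plus carbachol (1 uM final, an EC50 level) for 5 h at 37 °C. CCF4 loading followed for 1 h at RT; 460/530 nm ratio gave %activity.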

Assay [19] has as its target Glucocorticoid receptor (Homo sapiens) (UniProt P04150). Description: GR-EFC Redistribution (AID 451; calls by dose curve; also: potency is read from the fitted curve at half-maximal effect). Particulars: CHO-K1 GR-EFC translocation, beta-gal luminescence, 2 h. An outline of the steps: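 CHO-K1 cells stably expressing nuclear-localized β-gal enzyme acceptor and GR fused C-terminally to the enzyme donor fragment; ligand-driven nuclear translocation restores β-gal by complementation. Compounds titrated up to 46 uM final, 2 h at 37 °C; luminescence read.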

“And” between values parts separate entries of the source, which are not always exact repeats. Equal entries are not always repeated. Inconclusive results are not listed. The source holds several records for some structures; these can differ, active in one and inactive in another. The source made the active and inactive calls. Unless noted, calls follow the shape of the dose curve; as a rule, active = well fitted curve in either direction with a large enough effect (not every such curve was filed as active); inconclusive = small, poorly fitted or top-dose-only effect, or another doubt; inactive = flat fitted curve, though single readings scatter.

Chain of Glucocorticoid receptor (Homo sapiens) (P04150 whole entry, looked up, the tested form may be a part): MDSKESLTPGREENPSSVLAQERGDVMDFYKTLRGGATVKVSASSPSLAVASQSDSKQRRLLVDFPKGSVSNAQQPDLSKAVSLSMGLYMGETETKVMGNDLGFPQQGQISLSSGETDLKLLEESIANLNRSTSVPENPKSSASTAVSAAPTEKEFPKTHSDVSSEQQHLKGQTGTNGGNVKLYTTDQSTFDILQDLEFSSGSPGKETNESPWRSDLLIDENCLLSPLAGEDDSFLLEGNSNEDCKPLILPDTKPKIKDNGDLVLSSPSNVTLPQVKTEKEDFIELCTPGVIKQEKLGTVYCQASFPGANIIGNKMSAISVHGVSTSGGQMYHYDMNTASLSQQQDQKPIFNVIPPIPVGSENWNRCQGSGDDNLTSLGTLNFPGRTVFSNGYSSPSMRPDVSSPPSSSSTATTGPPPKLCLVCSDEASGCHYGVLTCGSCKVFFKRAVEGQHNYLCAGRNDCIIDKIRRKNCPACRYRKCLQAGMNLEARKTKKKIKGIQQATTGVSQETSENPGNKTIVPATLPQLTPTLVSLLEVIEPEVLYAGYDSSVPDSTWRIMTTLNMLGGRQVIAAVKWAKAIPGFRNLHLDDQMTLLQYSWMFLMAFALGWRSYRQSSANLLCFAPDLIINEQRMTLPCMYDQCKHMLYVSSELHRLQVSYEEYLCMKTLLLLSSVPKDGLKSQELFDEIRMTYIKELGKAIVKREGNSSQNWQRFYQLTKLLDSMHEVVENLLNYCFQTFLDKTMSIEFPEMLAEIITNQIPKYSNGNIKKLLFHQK
Chain of Cytochrome P450 1A2 (Homo sapiens) (P05177 whole entry, looked up): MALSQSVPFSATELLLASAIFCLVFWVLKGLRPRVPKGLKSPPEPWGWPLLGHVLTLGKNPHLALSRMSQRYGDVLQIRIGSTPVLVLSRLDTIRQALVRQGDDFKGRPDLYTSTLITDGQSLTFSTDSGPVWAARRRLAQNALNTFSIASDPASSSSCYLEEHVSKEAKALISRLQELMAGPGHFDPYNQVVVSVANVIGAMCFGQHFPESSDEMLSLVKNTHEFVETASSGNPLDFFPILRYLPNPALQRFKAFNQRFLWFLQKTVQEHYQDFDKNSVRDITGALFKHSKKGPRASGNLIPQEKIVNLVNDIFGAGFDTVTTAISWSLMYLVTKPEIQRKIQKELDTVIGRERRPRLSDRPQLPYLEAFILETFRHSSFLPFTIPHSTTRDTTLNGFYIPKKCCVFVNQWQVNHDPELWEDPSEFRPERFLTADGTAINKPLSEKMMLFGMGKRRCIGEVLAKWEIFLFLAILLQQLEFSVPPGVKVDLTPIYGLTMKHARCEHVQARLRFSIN

For the compound `O=c1[nH]c(=O)n([C@H]2C[C@H](O)[C@@H](CO)O2)cc1Br`, the Potency in [1], in assay [2], in assay [3], in assay [4] and in assay [5] was > 92 µM (inactive) each time. Further, the Potency result in [6], in assay [9], in [10] and in assay [11] was “inactive” throughout. Besides, the outcome in assay [7] was inactive. Besides, the activity change, negative = cytotoxicity is -17.9% (inactive) in assay [8] and -3.47% (inactive) in [12].
Turning to `CNCCCN1c2ccccc2CCc2ccccc21`, the activity change, negative = inhibition in [13] was 29.5% (inactive) and 18.8% (inactive). Moreover, the compound was called inactive in assay [14]. In assay [6], the Potency result was “inactive”.
As to `NC(=Nc1ccccc1)Nc1ccccc1`, the Potency in assay [1], in [15], in assay [2], in assay [3], in [4] and in [5] was > 92 µM (inactive) in each case. For the same compound, the Potency entry in assay [6], in assay [9], in assay [10] and in assay [11] was “inactive” throughout. Moreover, in [7], the compound was classed as inactive. In addition, the activity change, negative = cytotoxicity in [8] is -3.31% (inactive); in assay [12] it was -3.07% (inactive).
For `CC(=O)OC(C)C[N+](C)(C)C` (stereo not drawn), the activity change, negative = inhibition in assay [13] is 11.1% (inactive). In addition, the compound was classed as inactive in assay [14]. For the same compound, in assay [16], the Potency was > 20.6 µM (inactive).
With `CC(C)(C)NCC(O)c1cc(O)cc(O)c1` (stereo not drawn), in assay [13], the activity change, negative = inhibition is -16.4% (inactive). For the same compound, in assay [14], the compound was classed as inactive.
Consider `CN(C)CCCN1c2ccccc2Sc2ccc(C(F)(F)F)cc21`, for which the Potency in [17] was 1.58 µM (active) and 794 nM (active); in assay [19] it was > 46 µM (inactive) and > 20.6 µM (inactive). The activity change, negative = inhibition in assay [18] was -88.2% (active). For the same compound, in assay [14], the call was inactive. Moreover, the Potency result in assay [6] is “inactive”.
`COCCc1ccc(OCC(O)CNC(C)C)cc1` (stereo not drawn): the values for the activity change, negative = inhibition in assay [13] and in assay [18] were 3.62% (inactive) and -25.7% (inactive), respectively. Besides, the call in assay [14] was inactive. The Potency in assay [16] is > 20.6 µM (inactive).
Consider `CC1=C(C)C(=O)C(CCCCC#CCCCC#CCO)=C(C)C1=O`, for which the Potency in [17] is 501 nM (active); in assay [16], > 46 µM (inactive) and > 20.6 µM (inactive); in assay [19] it was > 46 µM (inactive). The compound was classed as inactive in assay [14].
Take `CN(C)CCN(Cc1cccs1)c1ccccn1`: the Potency result is “inactive and 12.6 µM (active)” in [17]; > 46 µM (inactive) and > 20.6 µM (inactive) in assay [16]; > 46 µM (inactive) and > 20.6 µM (inactive) in assay [19]. For the same compound, the outcome in assay [14] was inactive.
For the compound `COc1ccc(CCN(C)CCCC(C#N)(c2cc(OC)c(OC)c(OC)c2)C(C)C)cc1OC` (stereo not drawn), the activity change, negative = inhibition in assay [13] is -6.26% (inactive). Besides, in assay [14], the call was inactive. In addition, in assay [16], the Potency is > 20.6 µM (inactive).
